Source: PubChem BioAssay (NCI)
About 83,000 compounds went through this panel and 20% of them were active in at least one assay; those are over-represented in the sample as a whole.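 Growth was measured after 48 h exposure to one concentration of compound in 96-well plates. Values under 10 count as active.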 Calls of active or inactive are those of the source.

Tests used:
Assay in all cases: NCI-60 one-dose screen, 48 h (100 = growth as untreated, 0 = no growth, -100 = all killed)
[1] = test system: NCI-H23 lung; settings: 10 µM unless noted
[2] = test system: NCI-H226 lung; settings: 10 µM unless noted
[3] = test system: NCI-H322M lung; settings: 10 µM unless noted
[4] = test system: HOP-92 NSCLC; settings: 10 µM
[5] = test system: NCI-H522 lung; settings: 10 µM
[6] = test system: A549/ATCC NSCLC; settings: 10 µM unless noted
[7] = test system: 786-0 renal; settings: 10 µM unless noted
[8] = test system: COLO 205 colon; settings: 10 µM unless noted
[9] = test system: NCI-H460 lung; settings: 10 µM unless noted

Measured: growth

Nc1cc(N)c2nc(-c3ccccc3)c(NCCc3ccc(Cl)c(Cl)c3)nc2c1
active: [1] -63.9% | [2] -76.2% | [3] -91.7% | [4] -78.5% | [5] -72.1% | [6] -62.8% | [7] -97.9% | [8] -62.4%

COc1ccc(Cn2cc3c(c2-c2ccccc2)CCc2cnoc2-3)cc1N
active: [9] -4.24% | [8] -24.7%
inactive: [1] 20.5% | [2] 13% | [3] 35% | [5] 33.8% | [6] 29.4% | [7] 38.8%

Cc1nc2c(nnn2-c2ccccc2)c2nc(-c3ccccc3)oc(=O)c12
inactive: [1] 109% | [2] 99.8% | [3] 103% | [4] 107% | [5] 105% | [6] 116% | [7] 101% | [8] 115%

CC[C@H](Nc1ncnc2nc[nH]c12)c1nc2cccc(NCc3ccc(C(=O)NO)o3)c2c(=O)n1-c1ccccc1
inactive: [1] 98.1% | [2] 109% | [3] 97.4% | [9] 111% | [5] 76.7% | [6] 102% | [7] 94.1% | [8] 115%

Nc1cc(N)c2nc(NCCc3ccc(Cl)c(Cl)c3)cnc2c1
active: [3] -3.74% | [8] 5.65%
inactive: [1] 63.8% | [2] 61.4% | [9] 71.9% | [5] 17.3% | [6] 71.1% | [7] 37.5%

COc1ccc(-c2cc(C#N)c(NNC(C)=O)[nH]2)cc1
inactive: [1] 91.4% | [2] 104% | [3] 117% | [9] 128% | [5] 107% | [6] 115% | [7] 95.3% | [8] 129%

C#CCCCCCCC[C@@H]1OC(=O)[C@H]([C@@H](C)CC)NC(=O)[C@H]([C@@H](C)CC)NC(=O)CC(=O)[C@@H]1C
inactive: [1] 99.8% | [2] 89% | [3] 99.6% | [4] 78.1% | [5] 92.5% | [6] 105% | [7] 101% | [8] 112%

O=C(O)c1occ(Cl)c1Cl
inactive: [1] 112% | [2] 114% | [3] 116% | [9] 118% | [5] 116% | [6] 97.8% | [7] 111% | [8] 114%

COC(=O)/C(Br)=C/c1c[nH]c2ccc(Br)cc12
inactive: [1] 98.9% | [2] 90.9% | [3] 100% | [4] 41.6% | [5] 63.9% | [6] 89.9% | [7] 55% | [8] 95.8%

CCOC(=O)c1c2c(cn1Cc1ccccc1)-c1oncc1CC2
inactive: [1] 106% | [2] 79.4% | [3] 92.8% | [5] 99% | [6] 95.1% | [7] 83.9% | [8] 123%

CC(=O)Nc1nc(C)c(C(=O)NNC(=O)Nc2ccccc2)s1
active: [2] 7.19%
inactive: [1] 102% | [3] 120% | [4] 60.6% | [5] 64.5% | [6] 99.1% | [7] 110% | [8] 105%

C#CCCCCCCC[C@@H]1OC(=O)[C@H]([C@@H](C)CC)NC(=O)[C@@H]([C@@H](C)CC)NC(=O)CC(=O)[C@@H]1C
inactive: [1] 99.2% | [2] 86.1% | [3] 96.9% | [9] 102% | [5] 90.7% | [6] 107% | [7] 109% | [8] 119%

O=C(/C=C/c1ccc(Br)cc1)c1ccccc1
inactive: [1] 97.9% | [2] 90.8% | [3] 106% | [4] 96.2% | [5] 77.8% | [6] 73% | [7] 85.1% | [8] 109%

CCOc1ccc(/C=N/NC(=O)c2cccc3ccccc23)cc1OCC
inactive: [1] 92.3% | [2] 96.7% | [3] 119% | [4] 68.5% | [5] 87.4% | [6] 96.6% | [7] 102% | [8] 110%

CCCCCCCCCC[N+](C)(C)C
active: [7] 8.96% | [8] -49.9%
inactive: [1] 28.8% | [2] 45% | [3] 75.6% | [5] 18.1% | [6] 34.3%

O=C1c2ccccc2CCc2ccccc21
inactive: [1] 100% | [2] 100% | [3] 92.7% | [4] 78.7% | [5] 86.4% | [6] 98.5% | [7] 109%

COc1nc(OC)nc(-c2cc(-c3cc(OC)c(OC)c(OC)c3)no2)n1
inactive: [1] 101% | [2] 92.8% | [3] 115% | [4] 95.4% | [5] 95.7% | [6] 88.8% | [7] 93.9%

Cc1c(Cc2ccccc2)c(=O)oc2c(C)c(OCc3n[nH]c(=S)o3)ccc12
inactive: [1] 57.7% | [2] 84.8% | [3] 63.8% | [4] 57.8% | [5] 61% | [6] 26.9% | [7] 68.9%

CCN(CC)CCCC(C)Nc1c(C)cnc2cc(Cl)c(C)cc12 (centres undefined)
inactive: [1] 91.9% | [2] 96.2% | [3] 87.6% | [9] 90.2% | [5] 82.3% | [6] 103% | [7] 64.7% | [8] 72.2%

CCOC(=O)CSSCC(=O)OCC
inactive: [1] 112% | [2] 123% | [3] 106% | [4] 103% | [5] 99.7% | [6] 98.7% | [7] 106%

CCOC(=O)C1=C(C(F)(F)F)NC(=O)NC1CN1C(=O)c2ccccc2C1=O (centres undefined)
inactive: [1] 99.3% | [2] 111% | [3] 107% | [9] 112% | [5] 115% | [6] 115% | [7] 104% | [8] 116%

CCc1ccc(C(=Nc2ccc(N(C)C(=O)CN3CCN(C)CC3)cc2)c2c(O)[nH]c3ccc(C(=O)OC)cc23)cc1
active: [1] -60.5% | [2] -26.2% | [3] -39.7% | [9] -74.5% | [5] -64.1% | [6] -29.3% | [7] -93.3% | [8] -69.4%

COc1ccc(OC)c(Cn2cc3c(c2-c2ccccc2)CCc2cnoc2-3)c1
inactive: [1] 60.8% | [2] 78.8% | [3] 57.5% | [9] 22.7% | [5] 56.4% | [6] 50.8% | [7] 66.6% | [8] 35.9%

COc1ccc(-c2nc(SCC(C)C)nc(Nc3ccc([N+](=O)[O-])cc3)c2C#N)cc1
inactive: [1] 98.5% | [2] 85.3% | [3] 86.8% | [4] 93.3% | [5] 92% | [6] 61.5% | [7] 94.7%

CC(C)(C)c1ccc([I+]c2ccc(C(C)(C)C)cc2)cc1
inactive: [2] 23.8% | [3] 55.8% | [6] 39.9% | [7] 16.8%
active: [1] -13.7% | [4] -9.02% | [5] 7.79% | [8] -42.1%

CC(=O)OC1CC2C3CCC4C[C@@H](NC(=O)C=C(C)C)CC[C@]4(C)C3CC[C@]2(C)[C@H]1C(C)N(C)C (some centres undefined)
active: [3] -2.28% | [9] -39.9% | [8] -84%
inactive: [1] 40.6% | [2] 30.5% | [5] 61.2% | [6] 11.6%

Cc1ccc(C(C)C)c(OCc2ccc(C(=O)N/N=C/c3cccc(O)c3O)cc2)c1
inactive: [1] 25.9% | [2] 68.1% | [3] 43.1% | [4] 37.9% | [5] 47.4% | [6] 52.9% | [7] 16% | [8] 16.3%

CCCCn1c(Cc2ccc(OC)cc2)nc2cc(OC)c(OC)cc2c1=O
inactive: [1] 62.1% | [2] 68.1% | [3] 101% | [4] 61.9% | [5] 87% | [6] 19.7% | [8] 107%

COc1ccc(-n2nnnc2-c2cn[nH]c2C(F)(F)F)cc1
inactive: [1] 128% | [2] 91% | [3] 105% | [4] 91.8% | [5] 79.3% | [6] 104% | [7] 106% | [8] 96.8%

CC(=O)Nc1ccc(C(=O)/C=C/c2ccc(N(C)C)cc2)cc1
inactive: [1] 93.9% | [2] 96.9% | [3] 106% | [4] 101% | [5] 76.6% | [6] 93.9% | [7] 96.7% | [8] 106%

c1ccc(C(=NNc2nc3ccccc3o2)c2ccccn2)nc1
active: [2] -2.97% | [6] 6.29% | [7] 6.88%
inactive: [1] 10.8% | [3] 13.3% | [4] 34.4% | [5] 20.9% | [8] 18%

Cc1nnc(-c2cc3c(ccc4ccccc43)oc2=O)c2cn(-c3ccc(Cl)cc3)nc12
inactive: [1] 86.9% | [2] 92% | [3] 98.8% | [5] 81.2% | [6] 95.2% | [7] 97.5% | [8] 111%

CCOC(=O)NNc1[nH]c(-c2ccc(OC)cc2)cc1C#N
inactive: [1] 88.9% | [2] 101% | [3] 79.4% | [4] 76.4% | [5] 76% | [6] 100% | [7] 94.8% | [8] 14.5%
